# Experimental data as given in PubChem BioAssay (NCATS).
# Records with an inconclusive call do not appear. The source made the active and inactive calls. Calls follow the shape of the dose curve; as a rule, active = well fitted inhibition curve with a large enough effect; inconclusive = small, poorly fitted or top-dose-only effect; inactive = flat fitted curve, though single readings scatter.
# Target: Voltage-gated inwardly rectifying potassium channel KCNH2 (Homo sapiens) (UniProt Q12809)
# Test: qHTS Assay for Small Molecule Inhibitors of the Human hERG Channel Activity (AID 588834);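 also: lower thallium flux fluorescence means stronger hERG block; nearly all actives have a fitted effect of over 50% in size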; as to activity change, negative = inhibition: top concentration of the series differs between compounds
# Details: U2OS BacMam hERG, FluxOR thallium flux fluorescence; series mostly up to 46.1 µM; activity change, negative = inhibition: at the top concentration
# How it was run: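 Concentration-response qHTS measuring drop in thallium-sensitive dye signal. U2OS cells carrying BacMam hERG; compound exposure ~10 min, then stimulation buffer and 2 min read at 1 sec intervals.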
# % is scaled to controls: 0 for no effect and ±100 for the full control effect; potency is read from the fitted curve at half-maximal effect.
# Sequence of Voltage-gated inwardly rectifying potassium channel KCNH2 (Homo sapiens) (Q12809 whole entry, looked up): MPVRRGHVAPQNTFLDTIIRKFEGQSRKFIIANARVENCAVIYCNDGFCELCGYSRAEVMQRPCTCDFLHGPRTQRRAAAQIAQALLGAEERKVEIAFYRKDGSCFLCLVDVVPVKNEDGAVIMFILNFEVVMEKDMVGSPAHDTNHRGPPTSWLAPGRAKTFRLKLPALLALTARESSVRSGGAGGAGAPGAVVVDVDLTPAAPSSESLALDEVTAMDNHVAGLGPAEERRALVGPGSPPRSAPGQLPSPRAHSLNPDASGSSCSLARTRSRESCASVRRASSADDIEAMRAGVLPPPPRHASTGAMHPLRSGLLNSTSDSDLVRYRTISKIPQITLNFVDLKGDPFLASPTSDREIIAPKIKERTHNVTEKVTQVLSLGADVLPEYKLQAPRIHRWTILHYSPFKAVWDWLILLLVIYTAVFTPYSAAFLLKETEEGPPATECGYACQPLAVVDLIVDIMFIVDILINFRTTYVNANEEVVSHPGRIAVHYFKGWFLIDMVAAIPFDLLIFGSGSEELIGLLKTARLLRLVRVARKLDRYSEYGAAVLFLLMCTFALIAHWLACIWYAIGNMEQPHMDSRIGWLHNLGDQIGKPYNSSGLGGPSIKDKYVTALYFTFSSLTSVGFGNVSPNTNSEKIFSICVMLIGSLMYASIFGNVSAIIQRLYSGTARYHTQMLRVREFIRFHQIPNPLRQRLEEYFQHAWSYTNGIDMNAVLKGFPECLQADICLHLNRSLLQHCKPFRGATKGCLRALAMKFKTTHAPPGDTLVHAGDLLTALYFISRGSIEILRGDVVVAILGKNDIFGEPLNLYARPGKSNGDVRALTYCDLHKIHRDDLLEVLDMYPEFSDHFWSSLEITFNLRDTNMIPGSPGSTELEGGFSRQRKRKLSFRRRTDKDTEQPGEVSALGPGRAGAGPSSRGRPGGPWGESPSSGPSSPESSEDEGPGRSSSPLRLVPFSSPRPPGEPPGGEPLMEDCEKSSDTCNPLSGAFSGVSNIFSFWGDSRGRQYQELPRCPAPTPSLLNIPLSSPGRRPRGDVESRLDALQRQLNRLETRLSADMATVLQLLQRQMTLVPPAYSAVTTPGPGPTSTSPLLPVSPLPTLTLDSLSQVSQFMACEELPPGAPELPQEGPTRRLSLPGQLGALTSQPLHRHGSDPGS
SMILES,"activity change, negative = inhibition",Potency
CCCC(=O)Nc1c(I)cc(I)c(CC(CC)C(=O)O)c1I (stereo not given),16.9% (inactive),
O=C1C2CC3CC1CC(O)(C3)C2,4.5% (inactive),
COc1c(O[C@@H]2O[C@H](CO)[C@@H](O)[C@H](O)[C@H]2O)cc2c(c1OC)-c1ccc(SC)c(=O)cc1[C@@H](NC(C)=O)CC2,5.55% [at 20.6 µM] (inactive),
O=C1c2c(O)cccc2[C@H]([C@@H]2O[C@H](CO)[C@@H](O)[C@H](O)[C@H]2O)c2cc(CO)cc(O)c21,4.23% (inactive),
CO/N=C(\C(=O)N[C@@H]1C(=O)N2C(C(=O)O)=C(C[N+]3(C)CCCC3)CS[C@H]12)c1csc(N)n1,0.634% (inactive),
CC(=O)O[C@@H]1CC2CCC1(C)C2(C)C (stereo not given in full),-6.52% (inactive),
CO/N=C(\C(=O)N[C@@H]1C(=O)N2C(C(=O)O)=C(CSC(=O)c3ccco3)CS[C@H]12)c1csc(N)n1,1.24% (inactive),
CC1(C)C(\C=C/C=C\C=C/C=C2/N(CCCCS(=O)(=O)O)c3ccc4ccccc4c3C2(C)C)=[N+](CCCCS(=O)(=O)[O-])c2ccc3ccccc3c21,0.325% (inactive),
CNCC(=O)N[C@@H](CCCN=C(N)N)C(=O)N[C@H](C(=O)N[C@@H](Cc1ccc(O)cc1)C(=O)N[C@H](C(=O)N[C@@H](Cc1cnc[nH]1)C(=O)N1CCC[C@H]1C(=O)N[C@@H](C)C(=O)O)C(C)C)C(C)C,21.7% (inactive),
Nc1nc(NC2CC2)c2ncn([C@@H]3C=C[C@@H](CO)C3)c2n1,2.71% (inactive),
CC(C)(C)NCC(O)CSc1nc(-c2ccc(C(N)=O)s2)cs1 (stereo not given),-10% (inactive),
CC[C@@H]1/C=C(\C)C[C@H](C)C[C@H](OC)[C@H]2O[C@@](O)(C(=O)C(=O)N3CCCC[C@H]3C(=O)O[C@H](/C(C)=C/[C@@H]3CC[C@@H](Cl)[C@H](OC)C3)[C@H](C)[C@@H](O)CC1=O)[C@H](C)C[C@@H]2OC,3.82% (inactive),
CCN(CC)CCOC[C@H]1O[C@@H](O)[C@H](OCCN(CC)CC)[C@@H](O)[C@@H]1O,3.03% (inactive),
CCCC1C(=O)N2C(N(C)C)=Nc3ccc(C)cc3N2C1=O (stereo not given),-2.03% [at 20.6 µM] (inactive),
CC[C@@H](C(=O)[C@@H](C)[C@@H](O)[C@H](C)[C@@H]1O[C@@H]([C@@H](CC)C(=O)O)CC[C@@H]1C)[C@H]1O[C@]2(C=C[C@@H](O)[C@]3(CC[C@@](C)([C@H]4CC[C@](O)(CC)[C@H](C)O4)O3)O2)[C@H](C)C[C@@H]1C,22.7% (inactive),
CC(=O)N[C@@H]([C@@H](O)[C@H](O)[C@H](O)CO)[C@@H](O)CC(=O)C(=O)O,17.7% (inactive),
Cc1c(O)c(=O)ccn1C,-4.57% (inactive),
CO[C@H]1O[C@@H]2O[C@@]3(C)CC[C@H]4[C@H](C)CC[C@@H]([C@H]1C)[C@@]24OO3,-0.525% (inactive),
NS(=O)(=O)c1cc2c(cc1Cl)NC(Cc1ccccc1)NS2(=O)=O (stereo not given),0.179% (inactive),
CC(=O)OCC1=C(C(=O)O)N2C(=O)[C@@H](NC(=O)Cc3ccccc3)[C@H]2SC1,3.07% (inactive),
C=C[C@]1(C)C[C@@H](OC(=O)CSCCN(CC)CC)[C@]2(C)[C@H](C)CC[C@]3(CCC(=O)[C@H]32)[C@@H](C)[C@@H]1O,,2.24 µM (active)
O=C(O)c1cc(O)c2c(c1)[C@H]([C@H]1c3cc(C(=O)O)cc(O)c3C(=O)c3c(O[C@@H]4O[C@H](CO)[C@@H](O)[C@H](O)[C@H]4O)cccc31)c1cccc(O[C@@H]3O[C@H](CO)[C@@H](O)[C@H](O)[C@H]3O)c1C2=O,4.17% (inactive),
CC1=C[C@H](O)CC(C)(C)[C@H]1/C=C/C(C)=C/C=C/C(C)=C/C=C/C=C(C)/C=C/C=C(C)/C=C/C1=C(C)C[C@@H](O)CC1(C)C,7.71% (inactive),
O=C(O)[C@@H]1C[C@H](CP(=O)(O)O)CCN1,8.36% (inactive),
NC[C@@H]1CC[C@@H](N)[C@@H](O[C@H]2[C@H](O)[C@@H](O[C@H]3O[C@H](CO)[C@@H](O)[C@H](N)[C@H]3O)[C@H](N)C[C@@H]2N)O1,3.15% (inactive),
NC[C@H]1O[C@H](O[C@H]2[C@H](O)[C@@H](O[C@H]3O[C@H](CO)[C@@H](O)[C@H](N)[C@H]3O)[C@H](N)C[C@@H]2N)[C@H](O)[C@@H](O)[C@@H]1O,10.2% [at 20.6 µM] (inactive),
Cc1cc(O)c2c(c1)O[C@@]1(C)CC[C@H]3C(C)(C)CCCC34CO[C@@H]2[C@H]41 (stereo not given in full),-29.4% (inactive),
CC(C)[C@@H]1CC[C@@H](C)C[C@H]1O,12.8% (inactive),
CC(C)=CCC/C(C)=C/CC/C(C)=C/CC/C(C)=C/CC1=C(C)C(=O)c2ccccc2C1=O,-1.6% (inactive),
Nc1nc2c(c(=O)[nH]1)N(C=O)C(CNc1ccc(C(=O)N[C@@H](CCC(=O)O)C(=O)O)cc1)CN2 (stereo not given in full),-63.6% [at 20.6 µM] (inactive),
